# Reference: PubChem BioAssay AID686979 (National Center for Advancing Translational Sciences (NCATS), 2013)
# Among all 420,000 compounds or so, about 50,000 (12%) were called active. Roughly 26% stayed inconclusive and do not appear here. This excerpt belongs to a sample that is enriched for actives. A number with no mark means an inactive call. Calls come from the whole dose curve; as a rule, active = well fitted inhibition curve with a large enough effect; inconclusive = small, poorly fitted or top-dose-only effect; inactive = flat fitted curve, though single readings scatter.
# Test: qHTS for Inhibitors of human tyrosyl-DNA phosphodiesterase 1 (TDP1): qHTS in cells in presence of CPT; note: nearly all actives have a fitted effect of over 55% in size
# Conditions: chicken DT40 Tdp1-/-;hTDP1 cells + 20 nM CPT, ATP luminescence, 48 h; series mostly up to 46.2 µM; activity change, negative = growth inhibition: at the top concentration
# Summary of the method: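 Chicken DT40 Tdp1-/- cells stably complemented with human TDP1 were seeded at 400 cells/well in medium containing 20 nM camptothecin, exposed to pin-transferred compounds, and grown at 37 °C for at least 48 hr. Viability was read as ATP luminescence.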
# % is set by controls: 0 for no effect and ±100 for the full control effect; potency is the fitted concentration of half-maximal effect.
SMILES,"activity change, negative = growth inhibition",Potency
Cc1ccc(NC(=O)C(C)OC(=O)Cc2c[nH]c3ccccc23)cc1S(=O)(=O)N1CCOCC1 (stereo not given),-26.8%,–
O=C(CC(NCc1cccnc1)C(=O)O)Nc1ccc(O)cc1 (stereo not given),10.1%,–
C[C@H](CO)N1C[C@H](C)[C@H](CN(C)C(=O)Nc2ccc3c(c2)OCO3)Oc2ncc(Br)cc2C1=O,5.22%,–
C=CCc1ccccc1OCC(O)CN1CCN(CCO)CC1 (stereo not given),-1.41%,–
Cc1ccsc1C(C(=O)NC1CCCCC1)N(C(=O)Cc1cccs1)C1CC1 (stereo not given),–,20.6 µM (active)
COCCn1c(C)cc(C(=O)CSc2ncnc3sc4c(c23)CCC4)c1C,-11.5%,–
Cc1cc(C)c2oc(C(=O)Nc3ccc(S(=O)(=O)N4CCCCCC4)cc3)cc(=O)c2c1,-6.28%,–
OCCC1CN(Cc2ccc3nsnc3c2)CCN1C1CCCC1 (stereo not given),1.15%,–
CC(C)c1ccc(S(=O)(=O)N2CCN(C(=O)c3ccc(N4CCCC4)c([N+](=O)[O-])c3)CC2)cc1,–,16.4 µM (active)
CC(C)CC[n+]1ccn(C2=C([O-])c3ccccc3C(=O)/C2=N\S(=O)(=O)c2ccccc2)c1,–,11.6 µM (active)
COc1ccccc1C(=O)CSc1cccc[n+]1[O-],2.9%,–
O=C1CC[C@@H](C(=O)N2CSC[C@@H]2C(=O)Nc2ccc(C(F)(F)F)cc2)N1,-1.13%,–
Cc1ccc2nc3c(cc(C(=O)NC4CCCCC4)c(=N)n3C(C)C)c(=O)n2c1,6.44%,–
CC(=O)O[C@H]1CC[C@@]2(C)C(=CC[C@@H]3[C@@H]2CC[C@]2(C)C(c4cccnc4)=CC[C@@H]32)C1,-11.4%,–
CCN(Cc1ccccc1)C(=O)Cc1ccc(OC)c(S(=O)(=O)N2CCOCC2)c1,-24.5%,–
O=C(c1ccc(S(=O)(=O)c2ccccc2)cc1)N1CCCCCC1,-25.4%,–
CCOc1ccc(-c2nonc2NC(=O)c2oc3ccc(CC)cc3c2C)cc1,–,18.4 µM (active)
CC1(C)C(c2cccs2)=[N+]([O-])C2(CCCCC2=O)N1O (stereo not given),9.95%,–
Cc1ccc(NC(=O)Nc2cccc(C(F)(F)F)c2)nc1,8.78%,–
Cc1ccc(CN2CC(C(=O)NNC(=O)Cn3ccc(C(F)(F)F)n3)CC2=O)cc1 (stereo not given),3.76%,–
COc1ccc(S(=O)(=O)Nc2ccccc2C(=O)N2CCCC2)cc1C,2.19%,–
CC1(C(=O)O)CCC(C(=O)Nc2ccc(Cl)c(Cl)c2)C1(C)C (stereo not given),13.4%,–

SMILES,"activity change, negative = growth inhibition",Potency
Cc1ccccc1C1=N/C(=C/c2cccnc2)C(=O)O1,-27.4%,–
Cc1ccc(NC(=O)Cn2c(=O)n(-c3ccccc3)c(=O)c3c4c(sc32)CCCC4)cc1,–,14.6 µM (active)
Cc1ccc(S(=O)(=O)c2cn(Cc3ccccc3)c3cc(N4CCCC4)c(F)cc3c2=O)c(C)c1,–,20.6 µM (active)
CC(=O)n1c(C=Nc2ccccc2)c(O)c2ccccc21,-0.272%,–
CCc1nn(CC(=O)N2CCN(c3cccc(C(F)(F)F)c3)CC2)c(=O)c2cc3occc3n12,-19.3%,–
Cc1cc(NC(=O)/C=C/C(=O)N(CC(=O)NC2CCCC2)c2ccc(F)cc2)no1,8.35%,–
CCCCN(CC)C(=O)c1c[nH]c2ccc(S(=O)(=O)Nc3cccc(OC)c3)cc2c1=O,-16%,–
Nc1nc(NCc2ccccc2)n(-c2ccccc2)n1,-6.22%,–
CC12CCCCC1=CC(=O)CC2 (stereo not given),7.55%,–
CCn1nc(C(=O)NNC(=O)C2CSC3(C)CCC(=O)N23)c2ccccc2c1=O (stereo not given),0.936%,–
COc1ccc(C(=O)O)cc1S(=O)(=O)NCc1cccnc1,-2.76%,–
COc1cccc(COC(=O)C2CCN(S(=O)(=O)c3ccc(Cl)cc3)CC2)c1OC,-13.8%,–
COc1ccccc1CNC(=O)C(=O)NCC(c1cccs1)S(=O)(=O)c1cccs1 (stereo not given),-6.96%,–
O=S(=O)(NC1CC2CCC1C2)c1ccc(Cl)cc1 (stereo not given),-19.1%,–
Cc1ccc(/C=C(\C#N)C(=O)Nc2cccc3ncccc23)o1,–,16.4 µM (active)
COc1ccc(NC(=O)Cn2c(=O)cc(C)c3c(C)nn(-c4cccc(Cl)c4C)c32)cc1OC,-8.29%,–
Cc1ccc(C(=O)N2CCc3cc(CNC(=O)c4ccc(Br)cc4)ccc32)cc1,-84.3%,–
COc1ccc(Nc2cc(=O)oc3ccccc23)cc1,–,2.91 µM (active)
CCOC(=O)c1c(NC(=S)NC(=O)/C=C/c2cccs2)sc(C)c1C,–,20.6 µM (active)
Fc1ccc(CN2CCc3nc(Nc4ccccc4)ncc3C2)cc1F,–,11.6 µM (active)
CCOc1ccc(N(CC)C(=O)C2CCN(S(=O)(=O)c3cccc4nonc34)CC2)cc1,-25.8%,–
CCOC(=O)c1nnn2c3ccccc3c(=O)n(C)c12,23%,–

SMILES,"activity change, negative = growth inhibition",Potency
O=C(NCCO)C(=O)NCC(c1ccc2c(c1)OCO2)N1CCN(c2ccc(F)cc2)CC1 (stereo not given),2.47%,–
CCOc1ccc2nc(N3CCCC(C(=O)Nc4cc(C)ccc4C)C3)sc2c1 (stereo not given),–,23.1 µM (active)
Cc1cc(C)c(NC(=O)c2cc3sc(Cl)cc3n2C)c(C)c1,-28.3%,–
CC1CCN(C(=O)c2ccc(S(=O)(=O)Cc3cc(F)ccc3F)c([N+](=O)[O-])c2)CC1,–,6.51 µM (active)
O=C(NCCCN1CCOCC1)c1ccccc1NS(=O)(=O)c1ccc(Br)cc1,2.63%,–
CC1CCCN(CC(=O)Nc2cc(Cl)ccc2Oc2ccccc2)C1 (stereo not given),–,25.9 µM (active)
CCCn1nc(C(=O)OCc2nc(N)nc(Nc3ccccc3C)n2)c2ccccc2c1=O,-16.3%,–
CC(=O)Nc1ccc(N2C(=O)C3C4C=CC(CC4)C3C2=O)cc1 (stereo not given),-1.89%,–
CCOc1cc(C)ccc1OCc1nnc(SCC(=O)Nc2cccc(C(=O)O)c2)n1-c1ccccc1,-7.05%,–
COc1ccc(N2CCN(C(=O)CCNC(=O)c3ccc(Br)cc3)CC2)cc1,-25%,–
O=C(NNC(=O)c1ccc(-c2ccccc2)cc1)Nc1ccccc1,-6.03%,–
CCOC(=O)c1c(NC(=O)c2cc(CC)on2)sc(C(C)=O)c1C,13.3%,–
Cc1cc(C)cc(NC(=O)CN2C(=O)c3ccccc3C2=O)c1,11.3%,–
N/C(=N\OC(=O)CCn1cccc(C(F)(F)F)c1=O)c1ccc(OC(F)(F)F)cc1,-10.4%,–
Cc1cc(C)cc(NC(=O)CCN2C(=O)c3ccccc3C2=O)c1,-4.76%,–
O=C(NC(=O)c1ccccc1N1CCCCC1)Nc1ccc(Br)cc1,5.47%,–
O=C(CN(CC1CCCO1)C(=O)CNS(=O)(=O)c1ccc(F)cc1)NCc1ccco1 (stereo not given),3.31%,–
CN(C)C1CN(Cc2cn(Cc3ccccc3)nn2)S(=O)(=O)C1 (stereo not given),-11.9%,–
NC(N)=Nc1nc(-c2ccccc2)c2cc(Cl)ccc2n1,–,16.4 µM (active)
CCN(CC)C(=O)C1=C(C)N(Cc2ccc(OC)cc2)C(=O)C(CC(=O)NCc2ccco2)C1 (stereo not given),-18.4%,–
COCCn1c(-c2ccc(OC)c(OC)c2)nc2ccccc21,-3.14%,–
